Molecules are shown by their SMILES. Active and inactive are the calls of the source. The calls were made as follows: active = hit-call score of the fitted dose curve at least 0.9, where 1 is the maximum; inactive = score below 0.9.

Chain of Transcription factor E2F1 (Homo sapiens) (Q01094 whole entry, looked up): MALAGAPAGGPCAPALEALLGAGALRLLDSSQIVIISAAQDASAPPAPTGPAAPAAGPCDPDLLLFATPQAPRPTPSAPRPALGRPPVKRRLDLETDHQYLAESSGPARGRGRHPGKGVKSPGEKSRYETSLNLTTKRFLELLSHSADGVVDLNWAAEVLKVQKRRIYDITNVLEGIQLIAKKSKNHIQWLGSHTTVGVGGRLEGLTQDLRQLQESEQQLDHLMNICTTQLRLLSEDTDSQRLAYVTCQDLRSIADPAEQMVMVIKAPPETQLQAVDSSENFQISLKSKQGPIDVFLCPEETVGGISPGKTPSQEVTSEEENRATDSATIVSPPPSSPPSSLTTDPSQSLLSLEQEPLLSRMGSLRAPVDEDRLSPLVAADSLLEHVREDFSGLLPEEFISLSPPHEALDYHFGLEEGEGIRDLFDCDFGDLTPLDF

The target in this assay is Transcription factor E2F1 (Homo sapiens) (UniProt Q01094). Briefly: ATG_E2F_CIS: Attagene CIS-FACTORIAL HepG2 Assay for human E2F Transcription Factor 1 (AID 2282935). As to conditions: HepG2 Attagene cis-reporter, E2F reporter RNA transcripts; actives raise or lower the signal. The method, then:
ATG_CIS is a cell-based, multiplexed-readout assay that uses HepG2, a human liver cell line, with measurements taken at 24 hours after chemical dosing in a 24-well plate.ATG_E2F_CIS is one of 52 assay component(s) measured or calculated from the ATG_CIS assay. It is designed to make measurements of mRNA induction, a form of inducible reporter, as detected with fluorescence intensity signals by Reverse transcription polymerase chain reaction (RT-PCR) and Capillary electrophoresis technology.Data from the assay component ATG_E2F_CIS was analyzed into 1 assay endpoint. This assay endpoint, ATG_E2F_CIS, was analyzed with bidirectional fitting relative to DMSO as the negative control and baseline of activity. Using a type of inducible reporter, measures of mRNA for gain or loss-of-signal activity can be used to understand the reporter gene at the transcription factor-level as they relate to the gene E2F1. Furthermore, this assay endpoint can be referred to as a primary readout, because this assay has produced multiple assay endpoints where this one serves a reporter gene function. To generalize the intended target to other relatable targets, this assay endpoint is annotated to the dna binding intended target family, where the subfamily is E2F transcription factor.
Human liver HepG2 cells are transiently transfected with multiple reporter transcription units (MRTUs) in 6-well plates using FuGene 6 reagent (Roche; 3 ml FuGene/1 mg DNA). The MRTU constructs are regulated by a cis-regulating element (promoter). […] A major difference between the CIS and TRANS system is that in CIS activities of endogenous TFs are measured, whereas the TRANS assay evaluates changes in activities of exogenous, chimeric NR-Gal4 proteins. […] At the end of 24 hour incubation, total RNA was isolated using TriZol reagent (Invitrogen). The isolated RNA is then reverse-transcribed using oligo(dT) primer and Mo-MLV reverse transcriptase (Invitrogen) with DNAse I (Ambion) treatment for 30 min. The one-tenth of the produced cDNA was amplified by PCR using Taq DNA polymerase (Invitrogen) and two reporter sequence-specific primers. The PCR products were fluorescently labeled by primer extension with 6-arboxyfluorescein (6-FAM) 5'-labeled reporter sequence-specific primer (2 min at 95 C, 20 s at 68 C and 10 min at 72 C) and these products were digested with 5U of HpaI (New England Biolabs) for 2h at 37 C. The fragments were purified using Qiaquick PCR columns (Qiagen), analyzed on an ABI 3130xL genetic analyzer (Applied Biosystems) with peak positions identified by using a set of X-rhodamine (ROX)-labeled MapMarker1000 molecular weight standards (BioVentures). The raw capillary electrophoresis data was processed using Attagraph software (Attagene).
Regarding `FC(F)(F)C(F)(F)C(F)(F)C(F)(F)C(F)(F)C(F)(F)CC1CO1` (stereo not given), the result was inactive.

With `CCCCNc1ccccc1`, the compound was classed as inactive.

`CCc1ccc(C(c2ccc(CC)cc2)C(Cl)Cl)cc1`: the call was inactive.

Consider `Nc1ccc([N+](=O)[O-])cc1O`, for which the compound was classed as inactive.

With `FC(F)(F)C(F)(F)C(F)(F)CI`, the compound was called inactive.

For the compound `O[Si](c1ccccc1)(c1ccccc1)c1ccccc1`, the outcome was inactive.

In the case of `O=S(=O)(O)c1ccc2ccccc2c1`, the compound was classed as inactive.

Regarding `C=C(C)C(=O)OCC(F)(F)C(F)(F)C(F)(F)C(F)(F)C(F)(F)C(F)(F)C(F)(F)F`, the call was inactive.

With `C#C[C@]1(O)CC[C@H]2[C@@H]3CCc4cc(OC)ccc4[C@H]3CC[C@@]21C`, the result was inactive.

Take `CCCCCCC(C)OC(=O)CCCCC(=O)OC(C)CCCCCC` (stereo not given): the result was inactive.

In the case of `O=S(=O)(OCC(F)F)C(F)(F)F`, the outcome was inactive.

For `O=C(O)C(F)(F)C(F)(F)C(F)F`, the result was inactive.

Regarding `FC(F)(F)C(F)(F)C(F)(F)C(F)(F)CCI`, the compound was classed as inactive.

`O=C(O)C(F)(F)C(F)(F)C(F)(F)C(F)(F)C(F)(F)C(F)(F)C(F)(F)C(F)(F)C(F)(F)C(F)(F)C(F)(F)C(F)(F)C(F)(F)F`: the compound was classed as inactive.

With `OCC(F)(F)C(F)(F)C(F)(F)C(F)F`, the compound was classed as inactive.

Regarding `OCC(F)(F)C(F)(F)C(F)(F)F`, the outcome was inactive.

In the case of `O=C(O)C=C(C(F)(F)F)C(F)(F)F`, the call was inactive.

Take `NC(=O)C(F)(F)C(F)(F)C(F)(F)C(F)(F)F`: the result was inactive.

On to `CC/C=C\CCOC(=O)c1ccccc1`, for which the outcome was inactive.

Take `c1ccc(B(c2ccccc2)c2ccccc2)cc1`: the compound was called inactive.

As to `CC(C)c1ccccc1N`, the compound was classed as inactive.

Take `CC(CCl)OP(=O)(OC(C)CCl)OC(C)CCl` (stereo not given): the compound was called inactive.

As for `C=CC(F)(F)C(F)(F)C(F)(F)C(F)(F)C(F)(F)C(F)(F)C(F)(F)C(F)(F)C=C`, the compound was classed as inactive.

Take `C=C(C)C(=O)OCCC(F)(F)C(F)(F)C(F)(F)C(F)(F)C(F)(C(F)(F)F)C(F)(F)F`: the result was inactive.

The AC50 is the midpoint of the concentration-response curve, whichever way the signal moves. `N=C(N)C(F)(F)C(F)(F)C(F)(F)C(F)(F)C(F)(F)C(F)(F)C(F)(F)F`: the AC50 was 199 µM (active).

Regarding `FC(F)(F)C(F)(F)C(F)(F)C(F)(F)C(F)(F)C(F)(F)CCS`, the result was inactive.

For `O=C(OCCOCCOCCOC(=O)c1ccccc1)c1ccccc1`, the compound was called inactive.

As for `CCCCCCOC(=O)c1ccccc1`, the compound was called inactive.

As for `O=C(O)C(F)(F)C(F)(F)C(F)(F)F`, the call was inactive.

For the compound `O=C(Cl)C(F)(F)C(F)(F)C(F)(F)C(F)(F)C(F)(F)C(F)(F)C(F)(F)C(F)(F)F`, the compound was called inactive.

For the compound `O=C(O)C(F)(F)C(F)(F)C(F)(F)C(F)(F)C(F)(F)C(F)(F)C(F)(F)C(F)(F)C(F)(F)C(F)F`, the result was inactive.

Consider `FC(F)(F)C(F)(F)C(F)(F)C(F)(F)C(F)(F)C(F)(F)C(F)(F)C(F)(F)CCS`, for which the compound was called inactive.

For the compound `CCCCCCCCC(F)(F)C(F)(F)C(F)(F)C(F)(F)C(F)(F)C(F)(F)F`, the compound was classed as inactive.

As for `[Co]`, the call was inactive.

Consider `CCC(=O)OCCc1ccccc1`, for which the compound was classed as inactive.

On to `CCCCOc1ccc(N)cc1`, for which the compound was classed as inactive.

On to `CO[Si](OC)(c1ccccc1)c1ccccc1`, for which the compound was called inactive.

Take `CC(C)(C)C(=O)CC(=O)C(F)(F)C(F)(F)C(F)(F)F`: the outcome was inactive.

For `Oc1ccc(Nc2ccccc2)cc1`, the outcome was inactive.

For the compound `FC(F)(Br)C(F)(F)C(F)(F)C(F)(F)C(F)(F)C(F)(F)Br`, the compound was classed as inactive.
